# Screens: PubChem, National Center for Advancing Translational Sciences (NCATS)
# HTT aggregate: inhibitors of mutant huntingtin aggregate formation in PC12 cells | PC12 HttQ103-GFP aggregates, Acumen cytometry, 40 h | Potency, µM (series often up to 46.1 µM), actives largely listed as inhibitors | hit rate 1.1% among 220,000 | AID 1688; also: nearly all actives have a fitted effect of over 60% in size
#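 Quantitative HTS on tebufenozide-induced (100 nM) PC12 cells stably expressing polyQ103 Huntingtin exon 1–GFP. Reduction of bright GFP aggregates, detected by laser scanning cytometry after lysis, identified actives across the titration.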
# aGal spleen mod: alpha-galactosidase A (human) modulation. Potency, µM (top dose mostly 80 µM), actives largely listed as inhibitors. AID 2107. hit rate 0.008% among 240,000. human spleen homogenate, 4MU-alpha-Gal fluorescence, 40 min. P06280
#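 Fluorogenic readout (Ex 365/Em 440 nm) of 4-methylumbelliferone released from 1 mM 4-MU-alpha-galactoside by spleen homogenate, 40 min at 37C, pH 5.0. Data normalized to no-enzyme and enzyme controls; Hill-equation AC50 from compound titrations.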
# GLA inh pH 4.5: blocks human alpha-galactosidase A at pH 4.5 | purified enzyme, 4-MU-alpha-Gal fluorescence, pH 4.5 | activity change, negative = inhibition, % at 105 µM | P06280 | 230,000 tested, under 10 active
# HTT cytoprotect: cytoprotection in Huntington HTT-Q103 PC12 cell model; hit rate 0.14% among 230,000; PC12 HTT-Q103 induced, cytoprotection, ATP luminescence, 40 h; Potency, µM (titrated, usually from 56.4 µM), most hits filed as activators; also: nearly all actives have a fitted effect of over 45% in size
#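 Quantitative HTS on tebufenozide-induced (100 nM) PC12 cells expressing HTTQ103 exon 1–GFP; compounds tested as a concentration series; survival measured via cellular ATP.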
# PKM2 activator: activators of human pyruvate kinase M2. P14618. purified PKM2, Kinase-Glo ATP luminescence, activation; response scale: 0% is enzyme alone, no compound. Potency, µM (doses to about 57.5 µM), most hits filed as activators. hit rate 0.34% among 260,000; also: nearly all actives have a fitted effect of over 55% in size
# Target sequence (P14618 whole entry, looked up): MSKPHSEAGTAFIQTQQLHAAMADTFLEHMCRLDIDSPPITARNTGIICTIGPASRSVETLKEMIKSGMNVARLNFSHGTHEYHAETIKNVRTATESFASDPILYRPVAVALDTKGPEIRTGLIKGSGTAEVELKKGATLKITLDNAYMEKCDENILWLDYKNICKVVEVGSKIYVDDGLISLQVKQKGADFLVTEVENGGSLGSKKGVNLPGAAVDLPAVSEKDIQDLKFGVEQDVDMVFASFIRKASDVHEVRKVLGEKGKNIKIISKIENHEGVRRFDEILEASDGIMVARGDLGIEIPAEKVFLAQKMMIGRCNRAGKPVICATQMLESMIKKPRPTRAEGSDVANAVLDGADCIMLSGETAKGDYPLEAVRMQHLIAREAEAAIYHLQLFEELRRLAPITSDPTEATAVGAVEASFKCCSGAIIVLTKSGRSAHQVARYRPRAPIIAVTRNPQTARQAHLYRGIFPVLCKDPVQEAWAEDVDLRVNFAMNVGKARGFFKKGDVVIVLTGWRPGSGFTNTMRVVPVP
#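 ATP formation by purified human PK-M2, quantified via coupled luciferase luminescence after 1 h at room temperature with 0.1 mM ADP and 0.5 mM PEP final.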
# A number is an active result; – = inactive; ? = inconclusive; · = no result given; [ ] = another dose, or the depositor's remark. Only some compounds are listed: those with a hit (about 1.2% of all), similar ones and a draw of the others. Calls follow the shape of the dose curve; as a rule, active = well fitted curve in the direction sought with a large enough effect; inconclusive = small, poorly fitted or top-dose-only effect, or another doubt; inactive = no such curve, though single readings can be large; an effect the other way counts as inactive or inconclusive.
SMILES,HTT aggregate,aGal spleen mod,GLA inh pH 4.5,HTT cytoprotect,PKM2 activator
Cc1ccccc1C(=O)N1CCN(c2ccc(NC(=O)c3ccco3)cc2Cl)CC1,13µM,–,–,–[10 µM],–
COc1ccc(S(=O)(=O)N(C)c2ccc(C(=O)NCc3ccco3)cc2)cc1,·,·,·,·,13µM
CCC(=O)NC1CCc2cccc(OC)c2C1 (configuration not stated),·,–,·,–,·
O=C(CCl)Nc1ccc(N=Nc2ccccc2)cc1,?,–,–,·,–
O=S(=O)(Nc1nc2ccccc2nc1NCc1ccco1)c1ccccc1,–,–,–,–[0.074 µM],–
Cc1cc2c(cc1S(=O)(=O)N(C)c1ccccc1)n(C)c(=O)n2C,·,·,·,·,12.6µM
O=c1cc(-c2cccc(O)c2O)oc2ccccc12,·,–,–,?,·
O=[N+]([O-])c1cc(Cl)cc(/C=N\Nc2ccccn2)c1O,2.24µM,–,–,–,–
CCc1nc(Sc2nnnn2-c2ccccc2)c2c3c(sc2n1)CCCC3,?,–,–,–[10 µM],10µM
Cc1[nH]nc(SCC(=O)NCc2ccccc2)c1[N+](=O)[O-],–,–,–,–[10 µM],–
Cc1cc(Cl)ccc1Nc1sc(C(=O)c2cc3cc(Cl)ccc3o2)c(N)c1C#N,·,·,·,–[10 µM],·
c1ccc(Nc2ccccc2Nc2ccccn2)nc1,–,–,–,?,–
C=CCCn1c(Cl)c(C#N)sc1=O,·,–,·,·,·
Cc1nc(Sc2nnnn2C)c2c3c(sc2n1)CCC3,?,–,–,–[10 µM],–
COc1ccc(-c2nc3cnc(N(C)C)nc3n(C[C@H]3CCCO3)c2=O)cc1,·,–,·,–,·
CC(C)(C)c1nnc(N/N=C/c2cc(Br)ccc2O)n(N)c1=O,12.6µM,–,–,–[10 µM],–
CCN1C(=O)[C@@H]2[C@H]3C(=CC[C@H]2C1=O)C(=O)[C@H]1OC1[C@H]3O (some centres not stated),·,–[17.5 µM],·,2.8µM,·
O=C1c2cccc3c([N+](=O)[O-])ccc(c23)C(=O)N1Cc1cccnc1,35µM,–,–,–,–
Cc1cc2c(c(=O)o1)C1O[C@](CCCCN3C(=O)c4ccccc4C3=O)(Cc3cc(C#N)ccc31)O2,·,·,·,·,–[11.5 µM]
O=C(Cc1cccs1)N1CCN(S(=O)(=O)c2ccc(Br)cc2)CC1,–,–,–,·,3.2µM
CC(C)(C)C(=O)NC(=S)NNC(=O)c1ccc(-c2ccccc2)cc1,8.91µM,–,–,?,–
Cc1ccc(-n2c(C)c([N+](=O)[O-])c3ccc(O)c(CN(C)C)c32)cc1,2.5µM,–,–,–,–
CCOC(=O)c1oc2ccc(S(=O)(=O)n3nc(-c4ccccc4)cc3N)cc2c1C,10µM,–,–,–,–
Oc1ccc(Br)cc1-c1nc2cnccn2c1NC1CCCC1,20µM,–,–,–,–
C=CCOn1c(C)c(C(C)=O)c2c3no[n+]([O-])c3ccc21,22µM,–,–,–[10 µM],–
SMILES,HTT aggregate,aGal spleen mod,GLA inh pH 4.5,HTT cytoprotect,PKM2 activator
COc1ccc(-c2nc3cnc(N4CCOCC4)nc3n(Cc3cccc(OC)c3)c2=O)cc1,·,–,·,–,·
O=C(Nc1ccc(F)cc1F)Nc1ccc(F)cc1F,–[9.22 µM],–,–,–[10 µM],–
CCOC(=O)N1CCC(c2cc(=O)n3[nH]c(C)c(-c4ccc(F)cc4)c3n2)CC1,11.2µM,–,–,–,–
C=CCn1c(NCCc2ccccc2)nc2c1c(=O)n(C)c(=O)n2C,11.2µM,–,–,–[10 µM],–
COc1ccc(CNc2ncnc3cc(Cl)ccc23)cc1,14µM,–,–,–,–
O=C(CSc1ccccc1)N1CCN(S(=O)(=O)c2ccccc2)CC1,·,·,·,·,2.8µM
CCOC(=O)c1c(NC(=O)CSc2ncnc3ccccc23)sc(C(C)=O)c1C,–,–,–,2.51µM,–
O=C(Nc1ccc(F)cc1)Nc1nnc(-c2ccncc2)s1,11µM,–,–,–,–
O=S(=O)(c1ccc2ccccc2c1)N1CCN=C1SCc1cccnc1,–,–,–,–,17.8µM
Oc1c(C(c2ccccn2)N2CCCCC2)cc(Cl)c2cccnc12 (configuration not stated),25µM,–,–,–,–
CCC(=O)NC(c1ccc(C)cc1)c1cc([N+](=O)[O-])c2cccnc2c1O (configuration not stated),7.9µM,–,–,–[10 µM],–
CC(C)C[C@H](NC(=O)[C@H](C)NC(=O)CNC(=O)[C@H](CCCCN)NC(=O)[C@H](CCCN=C(N)N)NC(=O)[C@H](C)NC(=O)[C@H](Cc1ccccc1)NC(=O)[C@@H](N)CCCN=C(N)N)C(=O)N[C@@H](CCCN=C(N)N)C(=O)N[C@@H](CCC(N)=O)C(=O)N[C@@H](CCCCN)C(=O)N[C@@H](CC(N)=O)C(=O)N[C@H](C(N)=O)C(C)C,·,–,·,·,·
C[N+]1(Cc2ccccc2)CCC(C(=O)OCC2CCCC2)CC1 (configuration not stated),·,–,·,–,·
c1ccc(CCNc2ncnc3scc(C4COc5ccccc5O4)c23)cc1 (configuration not stated),–,–,–,–,–
CSCCC(Nc1ncnc2ccc(Br)cc12)C(=O)O (configuration not stated),–,–,–,–[10 µM],–
CC[C@H](C)[C@H](NC(=O)[C@H](CC(C)C)NC(=O)[C@H](CO)NC(=O)[C@H](CCC(=O)O)NC(=O)[C@H](CC(C)C)NC(=O)[C@H](Cc1ccc(O)cc1)NC(=O)[C@H](CCCCN)NC(=O)[C@H](CCCCN)NC(=O)[C@H](C)NC(=O)[C@H](CO)NC(=O)[C@H](CC(C)C)NC(=O)[C@H](CCC(N)=O)NC(=O)CNC(=O)[C@H](CC(C)C)NC(=O)[C@H](CC(C)C)NC(=O)[C@H](CCCNC(=N)N)NC(=O)[C@H](CO)NC(=O)[C@H](Cc1ccccc1)NC(=O)[C@H](CC(=O)O)NC(=O)[C@H](CO)NC(=O)[C@@H](NC(=O)[C@H](Cc1ccccc1)NC(=O)[C@@H](NC(=O)CNC(=O)[C@H](CC(=O)O)NC(=O)[C@H](C)NC(=O)[C@@H](N)Cc1cnc[nH]1)C(C)C)[C@@H](C)O)C(N)=O,·,–,·,·,·
C=C(C(C)=O)C(O)c1cccc(OC)c1 (configuration not stated),·,–,–,–,·
c1ccc(OCc2nn3c(Cn4cnc5ccccc54)nnc3s2)cc1,–,–,–,–,4.5µM
O=C1CCSc2ccc(Cl)cc2N1Cc1cccc(Cl)c1,22µM,–,–,–[10 µM],–
COc1ccc(OCC(=O)Nc2ccc(NC(=O)c3cccs3)cc2)cc1,·,·,·,·,–
O=C(N/N=C/c1ccccc1O)C1(O)c2ccccc2-c2ccccc21,10µM,–,–,–[1.9 µM],–
CC(C)C1=C[C@@]23CC[C@@H]4[C@](C)(CCC[C@@]4(C)C(=O)O)[C@@H]2C[C@@H]1[C@@H](C(=O)O)[C@@H]3C(=O)O,·,·,·,–[10 µM],·
Cc1cccc2c(C(=O)N3CCN(C(=O)c4ccco4)CC3)cc(-c3cccc(Br)c3)nc12,8.9µM,–,–,–[10 µM],–
Cc1ccnc(N2C(=O)c3cccc4c([N+](=O)[O-])ccc(c34)C2=O)c1,18µM,–,–,–[10 µM],–
Cc1csc(SCC(=O)N2CCN(S(=O)(=O)c3ccc(Cl)cc3)CC2)n1,–,–,–,–,?
CCN(CC)C1=CC2=CC(=C(C#N)C#N)CCC2CC1 (configuration not stated),0.1µM,–,–,–[10 µM],–
Cc1ccc(NC(=O)Cc2nnc(SCC(=O)Nc3ccccc3)n2C)cc1,0.18µM,–,–,·,–
O=S(=O)(c1ccccc1)c1ccc(NCc2ccco2)cc1,–,–,–,–,32µM
CC(C)(C)c1cc(C(=O)/C=C/c2ccc(C(=O)O)cc2)cc(C(C)(C)C)c1,·,–,–,2.51µM,–
